Measurements reported in PubChem BioAssay AID652268 (The Scripps Research Institute Molecular Screening Center, 2013).
Among all 1,600 compounds or so, about 160 (10%) were called active. No stated cut-off is given here; in the data, active means activation above about 1.3%; inactive means the rest. The list is a sample of the results.

Test: nonspecific cAMP agonists in parental HEK-CNG cells, counter-screen for GalR3 antagonist project, cell-based, fluorescence, high throughput (AID 652268)
Conditions: HEK293-CNG parental cells, cAMP membrane potential fluorescence; at 3 µM; stronger effect = higher value; normalised: DMSO wells 0%, forskolin wells 100%

SMILES | activation
Cn1c(N)c(C(=O)COC(=O)c2cnc(Cl)c(Cl)c2)c(=O)n(C)c1=O | 0.4% (inactive)
COCCN1Cc2cccc(C(=O)Nc3ccccc3OC)c2C1=O | 0.15% (inactive)
O=C(CC(O)(C(F)(F)F)C(F)(F)F)Nc1ccc(Cl)c(Cl)c1 | 1.84% (active)
COc1cc(Cl)c(C)cc1NC(=O)[C@@H]1CCCN1C(=O)c1cccs1 | -0.08% (inactive)
NC(=O)c1ccc(NC(=O)COC(=O)C(Cc2ccccc2)NC(=O)c2ccccc2)cc1 (configuration not stated) | -0.37% (inactive)
Nc1ncnc2c1ncn2C1OC(CO)CC1O (configuration not stated) | -0.01% (inactive)
COc1ccc(NS(=O)(=O)c2ccc(NC(=O)c3ccc(N(C)S(C)(=O)=O)cc3)cc2)cc1 | -0.8% (inactive)
CCOc1ccc(C(C)=O)cc1COC(=O)c1cnc(Cl)c(Cl)c1 | 4.48% (active)
Cc1c(Cl)cccc1NC(=O)CSc1ccc(-c2cccnc2)nn1 | 0.04% (inactive)
COc1cc(C(=O)Nn2c(O)c(C3=c4ccccc4=NC3=O)sc2=S)ccc1O | -0.64% (inactive)
COc1ccc(C(=O)COC(=O)COc2ccc(C)c(C)c2)cc1 | 0.4% (inactive)
O=C(Nc1ccc(CSc2ccccc2)cc1)c1ccc(CN2CCOCC2)cc1 | -1.27% (inactive)
Nc1nonc1-n1nnc(C(=O)N/N=C/c2cc(Br)ccc2O)c1CSC1=NCCS1 | 0.22% (inactive)
CCCCNC(=O)c1ccccc1NC(=O)C1=C(C)OCCS1 | -0.01% (inactive)
CCn1c(-c2cc(OC)ccc2OC)csc1=Nc1c(C)n(C)n(-c2ccccc2)c1=O | 0.13% (inactive)
CC(C)[C@@H](C(=O)OCC(=O)c1ccc2c(c1)NC(=O)CO2)N1C(=O)c2ccccc2C1=O | 0.06% (inactive)
C=CCC1(CC=C)CCCN1C(=O)c1cc(COc2ccc(-n3cncn3)cc2)on1 | -0.46% (inactive)
CN(Cc1cccnc1)C(=O)c1cc(COc2ccc3ncccc3c2)on1 | -0.15% (inactive)
OC[C@@H]1CN(Cc2ccc(-c3ccccc3)cc2)C[C@H](n2cnc3c(NC4CCCC4)ncnc32)O1 | -0.91% (inactive)
CCN(CC(=O)NCc1ccc(Cl)cc1)C(=O)CSc1ccccc1 | -0.45% (inactive)
CCOc1cc(C(=O)N2CCc3cc(OC)c(OC)cc3C2)ccc1OC(F)F | 1.51% (active)
CC(=O)c1c(C)[nH]c(C(=O)COC(=O)c2cccc(S(=O)(=O)N(C)c3ccccc3)c2)c1C | -0.83% (inactive)
c1coc(CNc2ncnc3ccccc23)c1 | 0% (inactive)

SMILES | activation
Cc1c(C=O)c2ccccc2n1CC(=O)O | 0.2% (inactive)
C#Cc1ccc(NC(=O)C2(C)CCN2C(=O)Cc2ccc(-c3ccccc3)cc2)cc1 (configuration not stated) | -0.7% (inactive)
CCOC(=O)c1cc2n(c1C)-c1ccccc1C2=O | 0.34% (inactive)
COc1cc(NC(=O)c2cc([N+](=O)[O-])ccc2Br)ccc1NC(=O)c1ccco1 | -0.55% (inactive)
CSc1nccc(NC(=O)c2ccc(C(C)(C)C)cc2)n1 | 0.22% (inactive)
CSc1nc(N(C)NC(=O)c2cccc(C)c2)c2ccccc2n1 | 2.12% (active)
CCOc1ccc(Br)cc1CSC(=N)N | 3.59% (active)
CC(CCc1ccccc1)NCC(O)c1cccc([N+](=O)[O-])c1 (configuration not stated) | 0.27% (inactive)
COc1ccc(-c2[nH]nc3c2C(c2ccncc2)C(C#N)=C(N)O3)cc1 (configuration not stated) | 0.22% (inactive)
CC(C)(CNC(=O)c1ccc(Cl)c(S(=O)(=O)N2CCc3ccccc3C2)c1)N1CCOCC1 | -0.38% (inactive)
CCOC(=O)c1c(NC(=O)CSc2nccc(=O)[nH]2)sc(C)c1C | -1.63% (inactive)
Cn1cnc([N+](=O)[O-])c1Nc1ccccc1O | 0.12% (inactive)
COc1cc2c(cc1OC)C(c1cccc([N+](=O)[O-])c1)=NCC2 | 0.46% (inactive)
CSc1nc(N)c(C#N)c(-c2ccccc2Cl)c1C#N | -0.24% (inactive)
CC1(C)CC(N2CCN(C(c3ccccc3)c3ccccc3)CC2)=CC(=[N+]2CCCCC2)C1 | 10.7% (active)
CC(=O)OC(C)C[N+](C)(C)C (configuration not stated) | 0.43% (inactive)
COc1ccc(C2CC(=O)Nc3sc(=N)c4c(N)c(C#N)c(N)nc4c32)cc1OC (configuration not stated) | -0.03% (inactive)
c1ccc(Cc2ccc(OCCn3ccnc3)cc2)cc1 | -0.02% (inactive)
Cc1ccc(S(=O)(=O)N2CCN(C(=O)COC(=O)c3c(C)cc(C)cc3C)CC2)c(C)c1 | 0.55% (inactive)
CCNC(=S)Nc1ccc(OC(F)(F)F)cc1 | -0.01% (inactive)
CCCn1nc(C(=O)NNC(=O)CSCC(=O)Nc2cc(C)on2)c2ccccc2c1=O | 0.16% (inactive)
COc1ccc(CCNc2nc3ccc(C)cc3n3cnnc23)cc1OC | 0.25% (inactive)
CC(=O)N1CCCc2cc(S(=O)(=O)N3CCCC(C(=O)N4CCN(c5cccc(Cl)c5)CC4)C3)ccc21 (configuration not stated) | -1.04% (inactive)

SMILES | activation
Nc1nc(NCC(=O)O)nc(N2CCCCCC2)c1[N+](=O)[O-] | 0.22% (inactive)
CCc1ccc(-c2nc(SCC(=O)NC3CCCC3)n[nH]2)cc1 | 0.04% (inactive)
Cc1ccc(F)cc1NC(=O)Cc1nn(C)c(=O)c2ccccc12 | 0.14% (inactive)
Cc1nc2ccccc2cc1OCc1ccc(F)cc1 | 1.08% (inactive)
O=C(Nc1ccccc1Cl)/C(Cl)=C(\Cl)S(=O)c1ccccc1 (configuration not stated) | 3.18% (active)
CCN1/C(=C\c2ccc3ccccc3[n+]2CC)Sc2cc(C)ccc21 | 8.28% (active)
Cn1c(CN2CCOCC2)nc2cc(NC(=O)c3ccc(Cl)cc3)ccc21 | 0.05% (inactive)
CCCOc1ccc(Cc2c(Cl)nc(SC)nc2NC)cc1 | 1.12% (inactive)
COC(=O)c1ccc(/C=N/N2C(C)CCCC2C)cc1 (configuration not stated) | 0.27% (inactive)
C[C@@]12C(=O)N(c3cccc(Br)c3)C(=O)N1[C@H](c1ccc(Cl)cc1)[C@@H]1C(=O)N(C3CCCCC3)C(=O)[C@@H]12 | -2.49% (inactive)
COc1ccc(N(C(=O)CNC(=O)c2ccco2)C(C(=O)NCC2CCCO2)c2ccccc2)cc1Cl (configuration not stated) | -0.24% (inactive)
COC(=O)c1cccc([N+](=O)[O-])c1CS(=O)(=O)c1ccc(C)cc1 | -0.01% (inactive)
O=C(CC1C(=O)NCCN1CC(c1ccccc1)c1ccccc1)NCCc1cn[nH]c1 (configuration not stated) | 0.5% (inactive)
CNC(=O)NC(=O)CSc1nnc(-c2ccc(F)cc2)n1CC1CCCO1 (configuration not stated) | 0.01% (inactive)
O=C(NC(Nc1nc2ccc([N+](=O)[O-])cc2s1)(C(F)(F)F)C(F)(F)F)c1ccccc1 | 9.23% (active)
COc1ccc(-c2csc(-c3cccs3)n2)cc1OC | 0.07% (inactive)
COc1ccc(C2Nc3ccccc3C(=O)N2c2ccc(Cl)cc2)cc1Cn1cc([N+](=O)[O-])cn1 (configuration not stated) | -0.27% (inactive)
COCCNC(=O)/C(C#N)=C/c1cccc(OCc2ccccc2)c1 | 0.53% (inactive)
COc1ccc(OC)c(NC(=O)CSc2nc(N)c(-c3ccccc3)c(=O)[nH]2)c1 | 0.95% (inactive)
O=C(/C=C/c1c(F)cccc1Cl)Nc1nn[nH]n1 | 0.23% (inactive)
Cn1nccc1C(=O)NC1CCCc2c1cnn2-c1ccc(F)cc1F (configuration not stated) | -0.59% (inactive)
